Data as given in publication PMC5540273 (PLoS ONE, 2017).
pKd: −log10 of the molar value.

How the values were obtained:
DCAMKL2 = tested on: T1, DCAMKL2
T1 construct: gene DCLK2
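Note: kd values determined as follow-up on hits from a single-replicate KINOMEscan panel screen.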

In the case of Cn1cncc1C(=O)NC1CCN(c2ccnc(Nc3ccc(F)cc3)n2)C1 (stereo not shown) [GSK1379717], the pKd (CDKL3) was less than 5.00.

In the case of CS(=O)(=O)CCNCc1nc(-c2ccc3ncnc(Nc4ccc5c(cnn5Cc5ccccc5)c4)c3c2)cs1.Cl.Cl [GW569716], the pKd (CDKL3) was less than 5.00.

Compound COc1ccc(Nc2nccc(N3CCC(NC(=O)C(C)c4ccc(Cl)cc4)CC3)n2)cc1 (stereo not shown) [GSK1379812] has a pKd (CDKL5) of less than 5.00.

With O=C(Nc1n[nH]c2nc(-c3ccco3)c(Br)cc12)C1CCN(Cc2ccccc2)C1.O=C(O)[C@H](O)[C@@H](O)C(=O)O (stereo not shown) [SB-742034] the pKd (CDKL5) was 5.96.

Cc1ccc(NC(=O)Nc2ccc(Cl)c(C(F)(F)F)c2)cc1-c1ccc(C(=O)Nc2ccncc2)cc1 [GSK1398470] showed a pKd (CIT) of 6.42.

With CNc1cc(-c2ccc3c(N)n[nH]c3c2)nc(N)n1 [GSK2224810] the pKd (CLK1) was 6.48, the pKd (CLK2) was 6.39 and the pKd (CLK4) was 6.85.

With COc1cccc(C2=C(Nc3cc(Cl)c(O)c(Cl)c3)C(=O)NC2=O)c1 [SB-390767] the pKd (CSNK1G1) was less than 5.00.

With NS(=O)(=O)c1cccc(N/C=C2\C(=O)Nc3ccc(S(=O)(=O)Cc4c(Cl)cccc4Cl)cc32)c1 [GSK398099] the pKd (DAPK1) was less than 5.00.

With Cn1cnc2c(N)ncnc21 [SKF-97623] the pKd (DAPK1) was less than 5.00.

In the case of Cc1ccc(NC(=O)Nc2ccccc2)cc1-c1ccc(C(=O)Nc2ccncc2)cc1 [GSK1398471], the pKd (CIT) was 6.27 and the pKd (CSF1R) was 5.48.

With CCCCc1nn2ncccc2c1-c1ccnc(NC2CC2)n1 [GW684374] the pKd (CLK3) was less than 5.00, the pKd (CSNK1D) was 6.32 and the pKd (CSNK1E) was 5.54.

Compound c1ccc(-c2ccnc3[nH]ccc23)cc1 [SB-693578] has a pKd (CSNK1G1) of less than 5.00.

With Fc1ccc(-c2nc3n(c2-c2ccncc2)CCS3)cc1 [GI98581] the pKd (CIT) was 6.12, the pKd (CSNK1A1) was 6.59 and the pKd (CSNK1D) was 7.08. It also gave a pKd (CSNK1E) of 6.74.

With Cl.Cl.Cl.N#Cc1ccc(CCNc2nccc(-c3cccc(CN4CCNCC4)c3)n2)cc1 [GSK2137462] the pKd (CIT) was 5.07.

Cc1nccc(-c2c(-c3ccc(F)cc3)ncn2CCCN2CCOCC2)n1.Cl [SB-282975] was tested, and the pKd (CSNK1D) was 7.12, the pKd (CSNK1E) was 6.34 and the pKd (DAPK2) was less than 5.00.

Compound CC(=O)c1c(C)c2cnc(Nc3ccn(C)n3)nc2n(C2CCCC2)c1=O has a pKd (DCAMKL2) of less than 5.00.

Work on CC[C@@H]1CO[C@H](C(=O)Nc2ccccc2)CN1c1cc(-c2ccc3c(N)n[nH]c3c2)nc(NC)n1 [GSK2376236] yielded a pKd (CIT) of 6.70.

Fc1ccc(-c2nn3cccc(F)c3c2-c2ccncc2)cc1 [GW475620] gave a pKd (CIT) of 6.51, a pKd (CSNK1D) of 7.11 and a pKd (CSNK1E) of 6.66.

With COc1ccc(CSc2nnc(-c3ccc4ncsc4c3)o2)cc1C(F)(F)F the pKd (CLK1) was 6.77 and the pKd (CLK4) was 5.96.

Work on CC(=O)c1c(C)c2cnc(Nc3ccc(N4CCNCC4)cn3)nc2n(C2CCCC2)c1=O yielded a pKd (CLK3) of less than 5.00 and a pKd (CSNK1E) of less than 5.00.

COc1ccc(CSc2nnc(-c3ccc4nccn4c3)o2)cc1C(F)(F)F was tested, and the pKd (CLK1) was 7.15, the pKd (CLK2) was 6.82 and the pKd (CLK4) was 6.89.

In the case of O=C1NC(=O)C(c2ccc(Cl)cc2)=C1Nc1cccc(Cl)c1 [SB-317651], the pKd (CLK1) was 5.36 and the pKd (CSNK1G3) was less than 5.00.

Compound Nc1nccc(-c2c(-c3ccc(F)cc3)ncn2C2CCN(Cc3ccccc3)CC2)n1 [SB-219980] has a pKd (CIT) of 6.89, a pKd (CSNK1A1) of 7.39 and a pKd (CSNK1D) of 8.12. For the same compound, the pKd (CSNK1E) was 7.62.

Compound CNc1nc(-c2ccc3c(N)n[nH]c3c2)cc(N2C[C@@H](C(=O)Nc3ccccc3)CC[C@H]2C)n1 [GSK2298859] has a pKd (CIT) of 6.30.

Compound CNCc1ccc2nc(NC(=O)c3ccc(C(C)(C)C)cc3)cn2c1 has a pKd (CLK1) of 5.12 and a pKd (CSNK1G3) of less than 5.00.

Fc1ccc(-c2nc[nH]c2-c2ccncc2)cc1 [SB-217360] was tested, and the pKd (CIT) was 6.51, the pKd (CSNK1A1) was 7.06 and the pKd (CSNK1D) was 7.39. It also gave a pKd (CSNK1E) of 6.85.

With Cc1ccc(NC(=O)c2ccc(Cl)cc2)cc1-c1ccc(C(=O)Nc2ccncc2)cc1 [GSK1398467] the pKd (CLK2) was less than 5.00 and the pKd (CSF1R) was 6.06.

Cc1ccc(NC(=O)Nc2ccc(Cl)cc2)cc1-c1ccc(C(=O)Nc2ccncc2)cc1 [GSK1398472] showed a pKd (CIT) of 6.37 and a pKd (CSF1R) of 5.17.

COc1ccc(CSc2nnc(-c3ccc4c(c3)CCO4)o2)cc1 gave a pKd (CLK4) of 5.89.

In the case of COC(=O)C(NC(=O)NC1CCN(c2ccnc(Nc3ccc(F)cc3)n2)C1)c1ccccc1 (stereo not shown) [GSK1379712], the pKd (CSNK1D) was less than 5.00.

Work on Cc1cccc2c(-c3ccncn3)c(-c3ccc(F)cc3)nn12 [GW515532] yielded a pKd (CIT) of 5.60, a pKd (CLK1) of less than 5.00 and a pKd (CLK3) of less than 5.00. It also gave a pKd (CSNK1D) of 5.92, a pKd (CSNK1E) of 5.47 and a pKd (CSNK1G3) of less than 5.00.

In the case of COC(=O)c1cccc(NC(=O)NC2CCN(c3ccnc(Nc4ccc(OC)cc4)n3)C2)c1 (stereo not shown) [GSK1379746], the pKd (CLK2) was less than 5.00.

Work on Cc1ccc(NC(=O)Nc2ccccc2F)cc1-c1ccc(C(=O)Nc2ccncc2)cc1 [GSK1398477] yielded a pKd (CIT) of 6.24 and a pKd (CSF1R) of 5.59.

COc1cccc(NC(=O)Nc2ccc(C)c(-c3ccc(C(=O)Nc4ccncc4)cc3)c2)c1 [GSK1398474] was tested, and the pKd (CIT) was 6.55 and the pKd (CSF1R) was 5.48.
